Source: PubChem BioAssay (NCATS)
Results filed as inconclusive are left out. A call without a number means that no potency is given here. Active and inactive are the calls of the source. The call rests on the fitted dose curve; in most records, active means well fitted inhibition curve with a large enough effect; inconclusive means small, poorly fitted or top-dose-only effect; inactive means flat fitted curve, though single readings scatter.

Experiments:
Test in all cases: qHTS profiling for inhibitors of Plasmodium falciparum proliferation (AID 504749); further: nearly all actives have a fitted effect of over 60% in size
Conditions in all cases: P. falciparum in erythrocytes, SYBR Green DNA, 72 h; series mostly up to 28.7 µM
CP329 = tested on: CP329
Method in brief: (§1)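 Fluorescence of SYBR Green-bound parasite DNA, read at 485/535 nm, served as the growth measure. Infected erythrocytes were cultured with compound 72 h; artemisinin (0.29 uM) and DMSO wells defined the normalization range.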

CP335 = tested on: CP335
Method in brief: as §1

DFO2036 = tested on: DFO2036
Method in brief: as §1

DIV14 = tested on: DIV14
Method in brief: as §1

DIV17 = tested on: DIV17
Method in brief: as §1

DIV30 = tested on: DIV30
Method in brief: as §1

Dd2 = tested on: Dd2
Method in brief: as §1

ECU = tested on: ECU
Method in brief: as §1

FAB9 = tested on: FAB9
Method in brief: as §1

GB4 = tested on: GB4
Method in brief: as §1
Potency means the concentration at half of the fitted maximal effect.

Cn1c(=O)c2[nH]cnc2n(C)c1=O
Potency (CP329): inactive | Potency (CP335): inactive | Potency (DFO2036): inactive | Potency (DIV14): inactive | Potency (DIV17): inactive | Potency (DIV30): inactive | Potency (Dd2): inactive | Potency (ECU): inactive | Potency (FAB9): inactive | Potency (GB4): inactive

CC(C)(C)C(=O)Oc1ccc(S(=O)(=O)Nc2ccccc2C(=O)NCC(=O)O)cc1
Potency (CP329): inactive | Potency (CP335): inactive | Potency (DFO2036): inactive | Potency (DIV14): inactive | Potency (DIV17): inactive | Potency (DIV30): inactive | Potency (Dd2): inactive | Potency (FAB9): inactive | Potency (GB4): inactive

Nc1nnc(-c2cccc(Cl)c2Cl)c(N)n1
Potency (CP329): inactive | Potency (CP335): inactive | Potency (DFO2036): inactive | Potency (DIV14): inactive | Potency (DIV17): inactive | Potency (Dd2): inactive | Potency (ECU): inactive | Potency (FAB9): inactive | Potency (GB4): inactive

Clc1ccccc1C(c1ccccc1)(c1ccccc1)n1ccnc1
Potency (CP329): 2870 nM (active) | Potency (CP335): 1280 nM (active) | Potency (DFO2036): 708 nM (active) | Potency (DIV14): 455 nM (active) | Potency (DIV17): 287 nM (active) | Potency (DIV30): 228 nM (active) | Potency (Dd2): 708 nM (active) | Potency (ECU): 158 nM (active) | Potency (FAB9): 1780 nM (active) | Potency (GB4): 809 nM (active)

Clc1ccc2nsnc2c1NC1=NCCN1
Potency (CP329): inactive | Potency (CP335): inactive | Potency (DFO2036): inactive | Potency (DIV14): inactive | Potency (DIV17): inactive | Potency (DIV30): inactive | Potency (Dd2): inactive | Potency (ECU): inactive | Potency (FAB9): inactive | Potency (GB4): inactive

CN1C(C(=O)Nc2ccccn2)=C(O)c2ccccc2S1(=O)=O
Potency (CP329): inactive | Potency (CP335): inactive | Potency (DFO2036): inactive | Potency (DIV14): inactive | Potency (DIV17): inactive | Potency (DIV30): inactive | Potency (Dd2): inactive | Potency (ECU): inactive | Potency (FAB9): inactive | Potency (GB4): inactive

CN1CCN2c3ccccc3Cc3ccccc3C2C1 (configuration not stated)
Potency (CP329): inactive | Potency (CP335): inactive | Potency (DFO2036): inactive | Potency (DIV14): inactive | Potency (DIV17): inactive | Potency (DIV30): inactive | Potency (Dd2): inactive | Potency (ECU): inactive | Potency (FAB9): inactive | Potency (GB4): inactive

Cc1cc(C(C)(C)C)c(O)c(C)c1CC1=NCCN1
Potency (CP329): inactive | Potency (CP335): inactive | Potency (DFO2036): inactive | Potency (DIV14): inactive | Potency (DIV17): inactive | Potency (DIV30): inactive | Potency (Dd2): inactive | Potency (ECU): inactive | Potency (FAB9): inactive | Potency (GB4): inactive

OCCN1CCN(CCCN2c3ccccc3Sc3ccc(C(F)(F)F)cc32)CC1
Potency (CP329): 13500 nM (active) | Potency (CP335): 4260 nM (active) | Potency (DFO2036): 7080 nM (active) | Potency (DIV14): 6750 nM (active) | Potency (DIV17): 6010 nM (active) | Potency (DIV30): 8490 nM (active) | Potency (Dd2): 11200 nM (active) | Potency (ECU): 6310 nM (active) | Potency (GB4): 6010 nM (active)

CCOC(=O)c1ncn2c1CN(C)C(=O)c1cc(F)ccc1-2
Potency (CP329): inactive | Potency (CP335): inactive | Potency (DFO2036): inactive | Potency (DIV14): inactive | Potency (DIV17): inactive | Potency (DIV30): inactive | Potency (Dd2): inactive | Potency (ECU): inactive | Potency (FAB9): inactive | Potency (GB4): inactive

CS(=O)(=O)CCNCc1ccc(-c2ccc3ncnc(Nc4ccc(OCc5cccc(F)c5)c(Cl)c4)c3c2)o1
Potency (CP329): inactive | Potency (CP335): inactive | Potency (DFO2036): inactive | Potency (DIV14): inactive | Potency (DIV17): inactive | Potency (DIV30): inactive | Potency (Dd2): inactive | Potency (ECU): inactive | Potency (FAB9): inactive | Potency (GB4): inactive

Nc1nc2c(ncn2COC(CO)CO)c(=O)[nH]1
Potency (CP329): inactive | Potency (CP335): inactive | Potency (DFO2036): inactive | Potency (DIV14): inactive | Potency (DIV17): inactive | Potency (DIV30): inactive | Potency (Dd2): inactive | Potency (ECU): inactive | Potency (FAB9): inactive | Potency (GB4): inactive

C[C@](N)(Cc1ccc(O)c(O)c1)C(=O)O
Potency (CP329): inactive | Potency (CP335): inactive | Potency (DFO2036): inactive | Potency (DIV14): inactive | Potency (DIV17): inactive | Potency (DIV30): inactive | Potency (Dd2): inactive | Potency (ECU): inactive | Potency (FAB9): inactive | Potency (GB4): inactive

Cc1cn([C@H]2C[C@H](N=[N+]=[N-])[C@@H](CO)O2)c(=O)[nH]c1=O
Potency (CP329): inactive | Potency (CP335): inactive | Potency (DFO2036): inactive | Potency (DIV14): inactive | Potency (DIV17): inactive | Potency (DIV30): inactive | Potency (Dd2): inactive | Potency (ECU): inactive | Potency (FAB9): inactive | Potency (GB4): inactive

O=c1c(-c2ccc(O)cc2)coc2cc(O)cc(O)c12
Potency (CP329): inactive | Potency (CP335): inactive | Potency (DFO2036): inactive | Potency (DIV14): inactive | Potency (DIV17): inactive | Potency (DIV30): inactive | Potency (Dd2): inactive | Potency (ECU): inactive | Potency (FAB9): inactive | Potency (GB4): inactive

CC[N+](CC)(CC)CCOc1cccc(OCC[N+](CC)(CC)CC)c1OCC[N+](CC)(CC)CC
Potency (CP329): inactive | Potency (CP335): inactive | Potency (DFO2036): inactive | Potency (DIV14): inactive | Potency (DIV17): inactive | Potency (DIV30): inactive | Potency (Dd2): inactive | Potency (ECU): inactive | Potency (FAB9): inactive | Potency (GB4): inactive

Cc1cnc(C(=O)NCCc2ccc(S(=O)(=O)NC(=O)NC3CCCCC3)cc2)cn1
Potency (CP329): inactive | Potency (CP335): inactive | Potency (DFO2036): inactive | Potency (DIV14): inactive | Potency (DIV17): inactive | Potency (DIV30): inactive | Potency (Dd2): inactive | Potency (ECU): inactive | Potency (FAB9): inactive | Potency (GB4): inactive

Cc1ccc(C(=O)Nc2ccc(S(=O)(=O)O)c3cc(S(=O)(=O)O)cc(S(=O)(=O)O)c23)cc1NC(=O)c1cccc(NC(=O)Nc2cccc(C(=O)Nc3cc(C(=O)Nc4ccc(S(=O)(=O)O)c5cc(S(=O)(=O)O)cc(S(=O)(=O)O)c45)ccc3C)c2)c1
Potency (CP329): inactive | Potency (CP335): inactive | Potency (DFO2036): inactive | Potency (DIV14): inactive | Potency (DIV17): inactive | Potency (DIV30): inactive | Potency (Dd2): inactive | Potency (ECU): inactive | Potency (FAB9): inactive | Potency (GB4): inactive

NCCCCCC(=O)O
Potency (CP329): inactive | Potency (CP335): inactive | Potency (DFO2036): inactive | Potency (DIV14): inactive | Potency (DIV17): inactive | Potency (DIV30): inactive | Potency (Dd2): inactive | Potency (ECU): inactive | Potency (FAB9): inactive | Potency (GB4): inactive

COc1nc(C)nc(Cl)c1NC1=NCCN1
Potency (CP329): inactive | Potency (CP335): inactive | Potency (DFO2036): inactive | Potency (DIV14): inactive | Potency (DIV17): inactive | Potency (DIV30): inactive | Potency (Dd2): inactive | Potency (ECU): inactive | Potency (FAB9): inactive | Potency (GB4): inactive

Cn1c(=O)c2c(ncn2C)n(C)c1=O
Potency (CP329): inactive | Potency (CP335): inactive | Potency (DFO2036): inactive | Potency (DIV14): inactive | Potency (DIV17): inactive | Potency (DIV30): inactive | Potency (Dd2): inactive | Potency (ECU): inactive | Potency (FAB9): inactive | Potency (GB4): inactive

Cn1cnc2c1c(=O)[nH]c(=O)n2C
Potency (CP329): inactive | Potency (CP335): inactive | Potency (DFO2036): inactive | Potency (DIV14): inactive | Potency (DIV17): inactive | Potency (DIV30): inactive | Potency (Dd2): inactive | Potency (ECU): inactive | Potency (FAB9): inactive | Potency (GB4): inactive

COc1ccc2[nH]cc(CCNC(C)=O)c2c1
Potency (CP329): inactive | Potency (CP335): inactive | Potency (DFO2036): inactive | Potency (DIV14): inactive | Potency (DIV17): inactive | Potency (DIV30): inactive | Potency (Dd2): inactive | Potency (ECU): inactive | Potency (FAB9): inactive | Potency (GB4): inactive

Cc1cn([C@H]2C=C[C@@H](CO)O2)c(=O)[nH]c1=O
Potency (CP329): inactive | Potency (CP335): inactive | Potency (DFO2036): inactive | Potency (DIV14): inactive | Potency (DIV17): inactive | Potency (DIV30): inactive | Potency (Dd2): inactive | Potency (ECU): inactive | Potency (FAB9): inactive | Potency (GB4): inactive

CN(C)c1nc(N(C)C)nc(N(C)C)n1
Potency (CP329): inactive | Potency (CP335): inactive | Potency (DFO2036): inactive | Potency (DIV14): inactive | Potency (DIV17): inactive | Potency (DIV30): inactive | Potency (Dd2): inactive | Potency (ECU): inactive | Potency (FAB9): inactive | Potency (GB4): inactive

CN(CCOc1ccc(NS(C)(=O)=O)cc1)CCc1ccc(NS(C)(=O)=O)cc1
Potency (CP329): inactive | Potency (CP335): inactive | Potency (DFO2036): inactive | Potency (DIV14): inactive | Potency (DIV17): inactive | Potency (DIV30): inactive | Potency (Dd2): inactive | Potency (ECU): inactive | Potency (FAB9): inactive | Potency (GB4): inactive

N[C@@H](Cc1c[nH]c2ccc(O)cc12)C(=O)O
Potency (CP329): inactive | Potency (CP335): inactive | Potency (DFO2036): inactive | Potency (DIV14): inactive | Potency (DIV17): inactive | Potency (DIV30): inactive | Potency (Dd2): inactive | Potency (ECU): inactive | Potency (FAB9): inactive | Potency (GB4): inactive

COc1ccccc1OCC(O)CN1CCN(CC(=O)Nc2c(C)cccc2C)CC1 (configuration not stated)
Potency (CP329): inactive | Potency (CP335): inactive | Potency (DFO2036): inactive | Potency (DIV14): inactive | Potency (DIV17): inactive | Potency (DIV30): inactive | Potency (Dd2): inactive | Potency (ECU): inactive | Potency (FAB9): inactive | Potency (GB4): inactive

CC(C)Cc1ccc(C(C)C(=O)O)cc1 (configuration not stated)
Potency (CP329): inactive | Potency (CP335): inactive | Potency (DFO2036): inactive | Potency (DIV14): inactive | Potency (DIV17): inactive | Potency (DIV30): inactive | Potency (Dd2): inactive | Potency (ECU): inactive | Potency (FAB9): inactive | Potency (GB4): inactive

CCOC(=O)C(C)(C)Oc1ccc(Cl)cc1
Potency (CP329): inactive | Potency (CP335): inactive | Potency (DFO2036): inactive | Potency (DIV14): inactive | Potency (DIV17): inactive | Potency (DIV30): inactive | Potency (Dd2): inactive | Potency (ECU): inactive | Potency (FAB9): inactive | Potency (GB4): inactive

CC(=O)OCC(CCn1cnc2cnc(N)nc21)COC(C)=O
Potency (CP329): inactive | Potency (CP335): inactive | Potency (DFO2036): inactive | Potency (DIV14): inactive | Potency (DIV17): inactive | Potency (DIV30): inactive | Potency (Dd2): inactive | Potency (ECU): inactive | Potency (FAB9): inactive | Potency (GB4): inactive
